# Tested on: WHIM30 (cells of a triple-negative basal-like breast cancer xenograft)
# Experiment: cell viability of combination (% of vehicle); higher = less cytotoxic
# Conditions: 1 µM; 72 h; partner dose: 10 nM
# Protocol: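 PDX cells were treated for 72 h with each drug at 1 µM plus carfilzomib (10 nM; 100 nM for WHIM2). Luciferase viability is expressed as percent of vehicle.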
row,Structure (SMILES),cell viability of combination
1,CC1(C)CCC(c2ccc(Cl)cc2)=C(CN2CCN(c3ccc(C(=O)NS(=O)(=O)c4ccc(NC(CCN5CCOCC5)CSc5ccccc5)c(S(=O)(=O)C(F)(F)F)c4)cc3)CC2)C1 (stereo not given) [ABT-263 (Navitoclax)] + CC(C)C[C@H](NC(=O)[C@H](CCc1ccccc1)NC(=O)CN1CCOCC1)C(=O)N[C@@H](Cc1ccccc1)C(=O)N[C@@H](CC(C)C)C(=O)[C@@]1(C)CO1 [Carfilzomib],13.3
2,CC(C)(C)NC(=O)C1CC2CCCCC2CN1CC(O)C(Cc1ccccc1)NC(=O)C(CC(N)=O)NC(=O)c1ccc2ccccc2n1.CS(=O)(=O)O (stereo not given) [Saquinavir mesylate] + CC(C)C[C@H](NC(=O)[C@H](CCc1ccccc1)NC(=O)CN1CCOCC1)C(=O)N[C@@H](Cc1ccccc1)C(=O)N[C@@H](CC(C)C)C(=O)[C@@]1(C)CO1 [Carfilzomib],22.9
3,C=C1C(=CC=C2CCCC3(C)C2CCC3C(C)CCCC(C)(C)O)CC(O)CC1O (stereo not given) [Calcitriol] + CC(C)C[C@H](NC(=O)[C@H](CCc1ccccc1)NC(=O)CN1CCOCC1)C(=O)N[C@@H](Cc1ccccc1)C(=O)N[C@@H](CC(C)C)C(=O)[C@@]1(C)CO1 [Carfilzomib],19.1
4,CC(O)C(=O)O.CCOc1ccc2nc3cc(N)ccc3c(N)c2c1.O [Ethacridine lactate monohydrate] + CC(C)C[C@H](NC(=O)[C@H](CCc1ccccc1)NC(=O)CN1CCOCC1)C(=O)N[C@@H](Cc1ccccc1)C(=O)N[C@@H](CC(C)C)C(=O)[C@@]1(C)CO1 [Carfilzomib],15.2
5,CCOc1cc2ncc(C#N)c(Nc3ccc(OCc4ccccn4)c(Cl)c3)c2cc1NC(=O)C=CCN(C)C [Neratinib (HKI-272)] + CC(C)C[C@H](NC(=O)[C@H](CCc1ccccc1)NC(=O)CN1CCOCC1)C(=O)N[C@@H](Cc1ccccc1)C(=O)N[C@@H](CC(C)C)C(=O)[C@@]1(C)CO1 [Carfilzomib],17.5
6,CC(C)(C)c1ccc(C(O)CCCN2CCC(C(O)(c3ccccc3)c3ccccc3)CC2)cc1 (stereo not given) [Terfenadine] + CC(C)C[C@H](NC(=O)[C@H](CCc1ccccc1)NC(=O)CN1CCOCC1)C(=O)N[C@@H](Cc1ccccc1)C(=O)N[C@@H](CC(C)C)C(=O)[C@@]1(C)CO1 [Carfilzomib],15.5
7,CS(=O)(=O)O.Cc1c(O)cccc1C(=O)NC(CSc1ccccc1)C(O)CN1CC2CCCCC2CC1C(=O)NC(C)(C)C (stereo not given) [Nelfinavir Mesylate] + CC(C)C[C@H](NC(=O)[C@H](CCc1ccccc1)NC(=O)CN1CCOCC1)C(=O)N[C@@H](Cc1ccccc1)C(=O)N[C@@H](CC(C)C)C(=O)[C@@]1(C)CO1 [Carfilzomib],26.7
8,CN(C(=O)CN(CCO)CC(=O)N(C)C(C)(C)Cc1ccccc1)C(C)(C)Cc1ccccc1 [Oxethazaine] + CC(C)C[C@H](NC(=O)[C@H](CCc1ccccc1)NC(=O)CN1CCOCC1)C(=O)N[C@@H](Cc1ccccc1)C(=O)N[C@@H](CC(C)C)C(=O)[C@@]1(C)CO1 [Carfilzomib],20.8
9,Cc1ccc(C(=O)N(CCCN)C(c2nc3cc(Cl)ccc3c(=O)n2Cc2ccccc2)C(C)C)cc1 (stereo not given) + CC(C)C[C@H](NC(=O)[C@H](CCc1ccccc1)NC(=O)CN1CCOCC1)C(=O)N[C@@H](Cc1ccccc1)C(=O)N[C@@H](CC(C)C)C(=O)[C@@]1(C)CO1 [Carfilzomib],19.6
10,CC1=C(C(=O)OC(C)C)C(c2cccc([N+](=O)[O-])c2)C(C(=O)OC2CN(C(c3ccccc3)c3ccccc3)C2)=C(N)N1 (stereo not given) [Azelnidipine] + CC(C)C[C@H](NC(=O)[C@H](CCc1ccccc1)NC(=O)CN1CCOCC1)C(=O)N[C@@H](Cc1ccccc1)C(=O)N[C@@H](CC(C)C)C(=O)[C@@]1(C)CO1 [Carfilzomib],14.5
11,Clc1ccc(COC(Cn2ccnc2)c2ccc(Cl)cc2Cl)c(Cl)c1.O=[N+]([O-])O (stereo not given) [Miconazole Nitrate] + CC(C)C[C@H](NC(=O)[C@H](CCc1ccccc1)NC(=O)CN1CCOCC1)C(=O)N[C@@H](Cc1ccccc1)C(=O)N[C@@H](CC(C)C)C(=O)[C@@]1(C)CO1 [Carfilzomib],14
12,COc1cc2ncnc(Nc3ccc(F)c(Cl)c3)c2cc1NC(=O)C=CCN1CCCCC1 + CC(C)C[C@H](NC(=O)[C@H](CCc1ccccc1)NC(=O)CN1CCOCC1)C(=O)N[C@@H](Cc1ccccc1)C(=O)N[C@@H](CC(C)C)C(=O)[C@@]1(C)CO1 [Carfilzomib],14.6
13,CC(C)(C)c1ccc(C(=O)CCCN2CCC(OC(c3ccccc3)c3ccccc3)CC2)cc1 [Ebastine] + CC(C)C[C@H](NC(=O)[C@H](CCc1ccccc1)NC(=O)CN1CCOCC1)C(=O)N[C@@H](Cc1ccccc1)C(=O)N[C@@H](CC(C)C)C(=O)[C@@]1(C)CO1 [Carfilzomib],15.8
14,CCCCCCCCCCCC1=C(O)C(=O)C=C(O)C1=O [Embelin] + CC(C)C[C@H](NC(=O)[C@H](CCc1ccccc1)NC(=O)CN1CCOCC1)C(=O)N[C@@H](Cc1ccccc1)C(=O)N[C@@H](CC(C)C)C(=O)[C@@]1(C)CO1 [Carfilzomib],17.7
15,C=C1C(=CC=C2CCCC3(C)C2CCC3C(C)CCCC(C)C)CC(O)CC1O (stereo not given) [Alfacalcidol] + CC(C)C[C@H](NC(=O)[C@H](CCc1ccccc1)NC(=O)CN1CCOCC1)C(=O)N[C@@H](Cc1ccccc1)C(=O)N[C@@H](CC(C)C)C(=O)[C@@]1(C)CO1 [Carfilzomib],16.6
16,Cc1c(C(=O)NN2CCCCC2)nn(-c2ccc(Cl)cc2Cl)c1-c1ccc(Cl)cc1 [Rimonabant] + CC(C)C[C@H](NC(=O)[C@H](CCc1ccccc1)NC(=O)CN1CCOCC1)C(=O)N[C@@H](Cc1ccccc1)C(=O)N[C@@H](CC(C)C)C(=O)[C@@]1(C)CO1 [Carfilzomib],16.3
17,O=C(NC1CCN(CCCCC2(C(=O)NCC(F)(F)F)c3ccccc3-c3ccccc32)CC1)c1ccccc1-c1ccc(C(F)(F)F)cc1 [Lomitapide] + CC(C)C[C@H](NC(=O)[C@H](CCc1ccccc1)NC(=O)CN1CCOCC1)C(=O)N[C@@H](Cc1ccccc1)C(=O)N[C@@H](CC(C)C)C(=O)[C@@]1(C)CO1 [Carfilzomib],9.93
18,Cc1nc(Nc2ncc(C(=O)Nc3c(C)cccc3Cl)s2)cc(N2CCN(CCO)CC2)n1 + CC(C)C[C@H](NC(=O)[C@H](CCc1ccccc1)NC(=O)CN1CCOCC1)C(=O)N[C@@H](Cc1ccccc1)C(=O)N[C@@H](CC(C)C)C(=O)[C@@]1(C)CO1 [Carfilzomib],26.6
19,CNC(=O)c1cc(Oc2ccc(NC(=O)Nc3ccc(Cl)c(C(F)(F)F)c3)cc2)ccn1 [Sorafenib] + CC(C)C[C@H](NC(=O)[C@H](CCc1ccccc1)NC(=O)CN1CCOCC1)C(=O)N[C@@H](Cc1ccccc1)C(=O)N[C@@H](CC(C)C)C(=O)[C@@]1(C)CO1 [Carfilzomib],18
20,O=C(O)CO.[NH2-].[NH2-].[Pt+2] [Nedaplatin] + CC(C)C[C@H](NC(=O)[C@H](CCc1ccccc1)NC(=O)CN1CCOCC1)C(=O)N[C@@H](Cc1ccccc1)C(=O)N[C@@H](CC(C)C)C(=O)[C@@]1(C)CO1 [Carfilzomib],16.4

# — the supplement of paper PMC6992640
